GDH-TPI inh: inhibits GDH-TPI coupling enzymes, artifact for Mtb FBA screen; AID 588335; GDH-TPI coupled enzyme counterscreen, NADH absorbance; inhibition, % at 4.8 µM; actives 1.2% (n = 360,000);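 also: 0% = DMSO wells and 100% = wells lacking the enzyme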
CCHFV vOTU inh: CCHFV vOTU protease inhibition; inhibition, % at 11.5 µM; AID 651958; Pep-AMC fluorescence; actives 0.55% (n = 370,000); also: 0% = vehicle wells with enzyme and 100% = no enzyme wells
RecA splice inh: Mtb RecA intein splicing inhibition | inhibition, % (test concentration not listed) | actives 0.75% (n = 290,000) | cell-free RecA intein splicing, fluorescence; in the data active = inhibition above about 30%;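 also: 0% = vehicle wells and 100% = reference inhibitor control wells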
Mtb FBA inh: inhibits M. tuberculosis FBA enzyme | purified M. tuberculosis FBA, fluorescence read-out | P9WQA3 | inhibition, % at 1 µM | actives 2.3% (n = 360,000) | AID 588726; in the data active = inhibition above about 27%;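 also: 0% = vehicle and 100% = reference inhibitor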
Target sequence (P9WQA3 whole entry, looked up): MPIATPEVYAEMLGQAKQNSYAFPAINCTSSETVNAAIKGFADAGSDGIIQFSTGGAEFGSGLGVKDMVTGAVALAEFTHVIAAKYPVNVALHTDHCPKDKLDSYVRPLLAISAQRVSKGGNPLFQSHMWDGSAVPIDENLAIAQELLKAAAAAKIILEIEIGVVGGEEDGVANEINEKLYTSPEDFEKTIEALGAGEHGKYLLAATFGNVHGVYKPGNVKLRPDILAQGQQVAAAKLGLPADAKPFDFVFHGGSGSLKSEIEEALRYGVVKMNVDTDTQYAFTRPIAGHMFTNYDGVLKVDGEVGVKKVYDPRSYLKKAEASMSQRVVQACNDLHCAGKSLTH
Starred values were filed as active, the others as inactive; nt = no result given; + = active, no number. The list is not random: actives were taken first. Their share in the collection is about 4.2%. Rule as the data show it, unless noted: active = inhibition above about 30%; inactive = the rest.

SMILES | GDH-TPI inh | CCHFV vOTU inh | RecA splice inh | Mtb FBA inh
O=S(=O)(O)c1cc2oc(-c3ccccc3)nc2c2ccccc12 | 19 | -109 | -1 | +
CN1CN(C)C(c2ccncc2)=C1c1ccncc1 | 0 | 8 | 1 | 2
COc1ccccc1-c1ccc2nnc(SC)n2n1 | 7 | 5 | -2 | -5
Cc1cc(C)c(C#N)c(SCC(=O)Nc2cc(C)on2)n1 | 7 | -6 | nt | 6
CCN1CCN(C(=O)c2cc(-c3ccc(Cl)s3)nc3ccccc23)CC1 | 21 | -90 | -4 | 118*
Oc1ccccc1C1NN=C(c2ccccc2)S1 (centres undefined) | 21 | -11 | -1 | 1
Cc1ccc(/C=C/C(=O)OCn2nnc3ccccc3c2=O)o1 | 34* | -3 | -3 | 1
CC(=O)c1cc2cc(O)ccc2o1 | 17 | -339 | -15 | +
CCN1CCN(c2oc(/C=C/c3ccccc3)nc2C#N)CC1 | 48* | -228 | -10 | 192*
COc1ccc(-c2cc(=NCCCCCC(=O)O)c3cc(C)ccc3o2)cc1 | 50* | -384 | -38 | nt
N#Cc1c(N)n(-c2ccc(C(=O)O)cc2)c2nc3ccccc3nc12 | 20 | -382 | -247 | +
COc1ccc(C2Nc3ccccc3C(=O)N2NS(=O)(=O)c2ccccc2)cc1 (centres undefined) | 9 | -26 | -2 | 13
COc1ccc(S(=O)(=O)N(C)C[C@@H]2OCc3cnnn3CCCC(=O)N([C@H](C)CO)C[C@@H]2C)cc1 | 3 | -9 | nt | -1
COc1ccc(-n2c(CN3CCN(c4ccccn4)CC3)nc3ccc([N+](=O)[O-])cc3c2=O)c(OC)c1 | 18 | -11 | -4 | -6
COc1cc(/C=N/NC(=O)C(=O)NCc2ccco2)ccc1O | 32* | 8 | -1 | -2
c1ccc(Nc2nnc(-c3cccc4ccccc34)o2)cc1 | 13 | -15 | 1 | 4
CCCN(CCC)CCCNC(=S)Nc1ccc2nc(N3CCN(C)CC3)cc(C)c2c1 | 32* | -9 | -3 | 14
COc1ccc(C(=O)OCc2c(F)cccc2Cl)cc1S(=O)(=O)N1CCOCC1 | 10 | 9 | nt | 1
Cc1sc2nc(C)n(/N=C/c3ccc(O)cc3)c(=O)c2c1C | 40* | 5 | 2 | -3
Cc1cc(NC2CCCC2)n2ncc(-c3ccccc3)c2n1 | 7 | -7 | -2 | 17
N/C(=N\N=C\c1ccco1)SC1CC(=O)N(c2ccccc2)C1=O (centres undefined) | 26 | 14 | 3 | 2
Cn1c(NC(=O)c2ccc(F)cc2)c(-c2cccs2)c(=O)c2ccccc21 | 19 | 1 | -1 | 0
Cc1cc(C(=O)NCc2csc(-c3ccccc3)n2)no1 | 1 | -6 | 3 | 2
O=c1oc2ccccc2cc1-c1nc2c(s1)CCCC2 | 13 | -96 | -46 | 139*
COCCCNC(=O)Cn1cc(/C=C(\C#N)C(=O)NC2CCCC2)c2ccccc21 | 33* | 13 | -4 | -1
SMILES | GDH-TPI inh | CCHFV vOTU inh | RecA splice inh | Mtb FBA inh
COc1ccc(CN2C[C@]3(C=C4CCCCC4n4c(=O)n(-c5ccccc5)c(=O)n43)N(C(=O)OCc3ccccc3)C2=NC(=O)c2ccccc2)c(OC)c1 (some centres undefined) | nt | 17 | nt | nt
O=C(Nc1nnc(-c2ccco2)o1)c1ccc(Cl)s1 | 15 | 27 | 4 | 6
COc1ccc2oc(C(=O)OC(C)C(=O)Nc3ccc(N4CCOCC4)cc3)c(C)c2c1 (centres undefined) | 13 | 20 | nt | 6
CCc1cc(=O)oc2cc(C)cc(OCc3nn[nH]n3)c12 | 9 | -27 | -3 | 119*
Cn1c(=O)cc(OCC(=O)N2CCN(c3ccccc3Cl)CC2)c2ccccc21 | nt | 8 | nt | nt
S=C(NCCc1ccccc1)N/N=C/c1cccs1 | 21 | 14 | -3 | 1
CS(=O)(=O)c1ccc(C(=O)N2CCN(S(=O)(=O)c3ccc(C4CCCCC4)cc3)CC2)cc1 | 9 | 6 | nt | 3
Cc1cc(OCC(=O)N2CCC(C(=O)NCC(C)C)CC2)c2c3c(c(=O)oc2c1)CCCC3 | 6 | 0 | 1 | 6
Cc1cc2cc3c(=O)[nH]c(=O)nc-3n(CC(O)C(O)C(O)CO)c2cc1C (centres undefined) | 26 | -124 | nt | 149*
C=C(C)COC(=O)c1ccccc1C(=O)OCC1(C)CO1 (centres undefined) | 0 | -16 | nt | 0
CC(C)(C)C1CCc2sc(C(=O)NNC(=O)CCl)cc2C1 (centres undefined) | -4 | 1 | 67* | 1
CCOc1ccc(CCN2C(=S)N([C@@H](CC(C)C)CN3CCC[C@@H]3CN3C(=S)NC[C@@H]3Cc3ccccc3)C[C@@H]2Cc2ccc(O)cc2)cc1 | nt | 14 | nt | 1
O=c1cc(/C=C/c2ccccc2)oc2ccccc12 | 32* | 0 | nt | 6
COc1ccc(-c2cn3nc(C)c(C)nc3n2)cc1OC | -2 | 18 | nt | 0
CCC(C)[C@H]1COCCS(=O)(=O)N1Cc1ccc(Br)cc1 (some centres undefined) | 10 | 11 | 2 | 0
O=C(CCCN1C(=O)S/C(=C\C=C\c2ccccc2)C1=O)Nc1ccc(C(=O)O)cc1 | 19 | 11 | 30* | 4
O=C(O)c1ccccc1-c1ccccc1C(=O)Nc1ccc2c(c1)C(=O)c1ccccc1-2 | -3 | -5 | nt | -3
